# Unmarked numbers belong to inactive results. How the calls were made is not given here.
# Target: Pantothenate synthetase (Mycobacterium tuberculosis (strain ATCC 25618 / H37Rv)) (UniProt P9WIL5)
# Assay: Recombinant Mtb pantothenate synthetase (PanC) inhibitors, coupled enzyme, confirmatory (AID 375);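 further: 0% = full reaction with vehicle and 100% = no enzyme background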
# Details: coupled enzyme assay; at 10 µM, active compounds read high
# Chain of Pantothenate synthetase (Mycobacterium tuberculosis (strain ATCC 25618 / H37Rv)) (P9WIL5 whole entry, looked up): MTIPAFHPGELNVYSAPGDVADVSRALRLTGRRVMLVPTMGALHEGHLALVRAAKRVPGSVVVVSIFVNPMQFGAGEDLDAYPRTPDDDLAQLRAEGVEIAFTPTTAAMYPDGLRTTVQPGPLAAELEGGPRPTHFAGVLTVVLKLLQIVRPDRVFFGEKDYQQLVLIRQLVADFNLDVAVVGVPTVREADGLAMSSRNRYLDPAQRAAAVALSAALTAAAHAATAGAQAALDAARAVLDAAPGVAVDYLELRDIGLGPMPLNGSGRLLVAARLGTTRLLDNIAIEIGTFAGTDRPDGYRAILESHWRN
row,SMILES,inhibition [%]
1,Cn1c(=O)[nH]c(=O)c2c1nc(Br)n2Cc1ccccc1F,0
2,CCOc1ccccc1NC(=O)N1CCCC1C(=O)Nc1nnc(CC)s1 (stereo not drawn),0
3,O=C(Cc1nn[nH]n1)NCCC1=CCCCC1,4
4,CCOCCCNC(=O)C1CCN(S(=O)(=O)c2c(C)noc2/C=C\c2ccc(OC)cc2)CC1,8
5,CCOC(=O)CNc1ccc2c(c1)OCO2,0
6,CC(C)(CO)NC(=O)CCCOc1ccc(Cl)cc1Cl,0
7,O=C(NC1CCCC1)C(c1cccs1)N(C(=O)c1ccno1)c1ccccc1 (stereo not drawn),9
8,CCCCn1c(CNC(=O)CCC)nc2ccccc21,4
9,O=C(COC(=O)c1ccccc1O)Nc1ccc(OC(F)F)cc1,0
10,COc1cc(C(=O)Nc2cc(Cl)ccc2C)c(-n2cnnn2)cc1OC,9
11,O=C(c1ccccc1)c1ccncc1,10
12,Cc1nc(C)n(C(C)CC(=O)O)n1 (stereo not drawn),0
13,Cc1cccn2c(=O)c3cc(C#N)c(=NC(=O)c4cccnc4)n(CC4CCCO4)c3nc12 (stereo not drawn),0
14,COCCCNC(=O)C1CCN(C(=O)Nc2ccc(Cl)cc2)CC1,0
15,COc1ccc(OC)c(C(=O)c2coc3ccc(O)c(CN4CCOCC4)c23)c1,0
16,Cc1ccc2cc3cc(C(=O)N4CC(C)CC(C)C4)oc3nc2c1 (stereo not drawn),3
17,CCOC(=O)Cn1nnc(-c2ccc(SC)cc2)n1,0
18,CCOC(=O)C1CSC(CC(=O)Nc2ccc(Cl)cc2)C(=O)N1 (stereo not drawn),0
